The panel holds about 83,000 compounds, 20% with a hit somewhere; the sample as a whole holds those more often.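 Negative percent growth values reflect cell death: -40 means 40% of the cells present at the start died, and -100 means all died.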 Unmarked numbers belong to inactive results. Calls of active or inactive are those of the source. Rule for the calls: active = growth percent below 10; inactive = the rest.
Tests used:
Test in all cases: NCI-60 one-dose screen, 48 h (100 = growth as untreated, 0 = no growth, -100 = all killed)
Conditions in all cases: 10 µM unless noted
NCI-H23 lung = test system: NCI-H23 lung
NCI-H226 lung = test system: NCI-H226 lung
NCI-H322M lung = test system: NCI-H322M lung
HOP-62 NSCLC = test system: HOP-62 NSCLC
NCI-H460 lung = test system: NCI-H460 lung
HOP-92 NSCLC = test system: HOP-92 NSCLC
NCI-H522 lung = test system: NCI-H522 lung
A549/ATCC NSCLC = test system: A549/ATCC NSCLC
786-0 renal = test system: 786-0 renal
COLO 205 colon = test system: COLO 205 colon
DU-145 prostate = test system: DU-145 prostate
K-562 leukemia = test system: K-562 leukemia
MALME-3M melanoma = test system: MALME-3M melanoma
MDA-MB-231 breast = test system: MDA-MB-231 breast
RXF 393 renal = test system: RXF 393 renal
SF-268 CNS = test system: SF-268 CNS
SF-295 CNS = test system: SF-295 CNS
SF-539 CNS = test system: SF-539 CNS
UACC-257 melanoma = test system: UACC-257 melanoma
M14 melanoma = test system: M14 melanoma

Row | Compound | growth (NCI-H23 lung) | growth (NCI-H226 lung) | growth (NCI-H322M lung) [%] | growth (HOP-62 NSCLC) [%] | growth (NCI-H460 lung) | growth (HOP-92 NSCLC) | growth (NCI-H522 lung) | growth (A549/ATCC NSCLC) | growth (786-0 renal) | growth (COLO 205 colon) | growth (DU-145 prostate) | growth (K-562 leukemia) | growth (MALME-3M melanoma) | growth (MDA-MB-231 breast) | growth (RXF 393 renal) | growth (SF-268 CNS) | growth (SF-295 CNS) | growth (SF-539 CNS) | growth (UACC-257 melanoma) | growth (M14 melanoma)
1 | CCO/C=N/S(=O)(=O)c1cc2c(cc1Cl)NC=NS2(=O)=O | 103% | 98.7% | 111 | 93.9 | 106% | 92.2% | 99.4% | 89% | 100% | 108% | 108% | 99.9% | 107% | 106% | 103% | 103% | 104% | 98.1% | 90.2% | 101%
2 | C=C(C)[C@@H]1CC[C@]2(C(=O)OCCOCCOCC[P+](c3ccccc3)(c3ccccc3)c3ccccc3)CC[C@]3(C)[C@H](CC[C@@H]4[C@@]5(C)CC[C@H](OC(=O)C(Cl)Cl)C(C)(C)[C@@H]5CC[C@]43C)[C@@H]12 | 0.446% (active) | -2.33% (active) | 21 | 11 | -13.3% (active) | -67.5% (active) | -24.4% (active) | 6.87% (active) | -85.1% (active) | -83.7% (active) | 15.5% | -20.9% (active) | -82.9% (active) | -46.7% (active) | -81.7% (active) | 4.59% (active) | -82.1% (active) | -20.2% (active) | -27.9% (active) | -80.9% (active)
3 | CN(C)c1ccc(-c2ccc3[nH]c(=O)nc(-c4ccc(F)cc4)c3c2)cn1 | 56.2% | 68.3% | 68.2 | 48.2 | 21.6% | 56.1% | 14.9% | 39.6% | 30.4% | 39.6% | 51.6% | 11.9% | 64.4% | 47.7% | 41.5% | 45.5% | 21.5% | 24.2% | 54.4% | 22.7%
4 | CC(C)C1=C[C@@]23CC[C@H]4[C@](C)(COCCC#N)CCC[C@]4(C)[C@H]2C[C@@H]1[C@@H]1[C@H]3[C@@H](OCCC#N)CC[C@@H]1OCCC#N | 35.7% | 39.8% | 86.1 | 65 | 30.3% | 53% | 25% | 27.6% | 54.3% | 17.4% | 51.4% | 20.2% | 61.4% | 59.5% | 11.8% | 48.4% | 28.7% | 52.8% | 40.9% | 31.4%
5 | Cc1ccc2nc3nc4ccc[nH]c4cc3c2c1 | 65.1% | 78.4% | 72.5 | 76.4 | 53.8% | 121% | 90.1% | 97.6% | 108% | 82.1% | 108% | 111% | 101% | 70.3% | 99.6% | 94.1% | 113% | 83.5% | 119% | 110%
6 | COc1ccc(C2C(c3ccccc3)C(=O)N2c2cc(OC)c(OC)c(OC)c2)cc1I (stereo not given) | 24.6% | 60.6% | 42.9 | 24.7 | 4.29% (active) | 42.5% | -9.3% (active) | 16.9% | 17.4% | -64.3% (active) | 7.36% (active) | 6.76% (active) | 80.1% | 23.3% | 24.2% | 34.9% | 17.9% | 1.87% (active) | 47.9% | 8.46% (active)
7 | CCCCc1n(Cc2ccc3ccccc3n2)cc[n+]1Cc1ccc2ccccc2c1 | -1.01% (active) | 14.2% | 30.6 | 17.4 | 7.73% (active) | -33.9% (active) | -8.22% (active) | 27% | 20.4% | -74.2% (active) | 25.1% | 6.43% (active) | -22.2% (active) | -29.2% (active) | -14.3% (active) | 19.3% | 0.543% (active) | 14.3% | -32.7% (active) | -16.9% (active)
8 | CN1CCN(S(=O)(=O)O[C@@H]2C(=O)N(c3cc4c5ccccc5ccc4c4ccccc34)[C@H]2c2ccc(F)cn2)CC1 | 90.6% | 91.2% | 87.4 | 86.6 | 98% | 65.3% | 70.3% | 83.4% | 79.8% | 96.7% | 94.4% | 74.7% | 115% | 38.8% | 77.6% | 79.7% | 96.5% | 104% | 88.1% | 90.9%

Reference: PubChem BioAssay (NCI)
